# Reference: PubChem BioAssay (NCATS)
# Values joined by “and” are separate entries in the source; they are usually repeats but may differ in a detail not shown here. Equal values may be shown once. Results filed as inconclusive are left out. Where a call stands in place of a potency, no number is given. Active and inactive are the calls of the source. Unless noted, the call rests on the fitted dose curve.
# Legend:
# [1] = qHTS for Inhibitors of the Functional Ribonucleoprotein Complex (vRNP) of Lassa (LASV) Arenavirus: LASV Primary Screen - GLuc reporter signal (AID 1347082; calls by dose curve; tested in HEK293 reporter line; further: nearly all actives have a fitted effect of over 60% in size; further: potency means the concentration at half of the fitted maximal effect)
# [2] = qHTS for Inhibitors of the Functional Ribonucleoprotein Complex (vRNP) of Lymphocytic Choriomeningitis Arenaviruses (LCMV): Viability assay - alamar blue signal for LCMV Primary Screen (AID 1347085; calls by dose curve; tested in HEK293 reporter line; further: nearly all actives have a fitted effect of over 80% in size; further: potency means the concentration at half of the fitted maximal effect)
# [3] = molecular target: Nucleoprotein (Lymphocytic choriomeningitis virus (strain Armstrong)) (UniProt P09992); experiment: qHTS for Inhibitors of the Functional Ribonucleoprotein Complex (vRNP) of Lymphocytic Choriomeningitis Arenaviruses (LCMV): LCMV Primary Screen - GLuc reporter signal (AID 1347086); further: nearly all actives have a fitted effect of over 70% in size; further: potency means the concentration at half of the fitted maximal effect
# Chain of Nucleoprotein (Lymphocytic choriomeningitis virus (strain Armstrong)) (P09992 whole entry, looked up): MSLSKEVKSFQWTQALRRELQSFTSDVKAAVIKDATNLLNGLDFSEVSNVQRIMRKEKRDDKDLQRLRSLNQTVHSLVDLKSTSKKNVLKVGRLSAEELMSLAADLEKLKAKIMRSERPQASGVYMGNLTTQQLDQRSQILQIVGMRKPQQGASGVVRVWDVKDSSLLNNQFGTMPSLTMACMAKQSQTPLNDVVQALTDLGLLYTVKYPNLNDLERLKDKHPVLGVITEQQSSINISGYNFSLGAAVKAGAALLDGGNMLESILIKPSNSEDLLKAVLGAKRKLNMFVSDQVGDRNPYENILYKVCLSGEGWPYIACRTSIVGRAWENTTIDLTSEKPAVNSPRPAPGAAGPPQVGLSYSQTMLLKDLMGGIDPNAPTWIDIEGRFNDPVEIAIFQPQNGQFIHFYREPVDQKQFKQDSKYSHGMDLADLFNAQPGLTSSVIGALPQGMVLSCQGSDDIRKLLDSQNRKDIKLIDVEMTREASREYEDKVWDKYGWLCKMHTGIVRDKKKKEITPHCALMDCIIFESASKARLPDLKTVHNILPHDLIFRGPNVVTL
# [4] = Confirmatory qHTS for VERO E6 Cytotoxicity Assay: Counterscreen for SARS-CoV-2 CPE Assay (AID 1508605); further: potency means the concentration at half of the fitted maximal effect; nearly all actives have a fitted effect of over 60% in size
# [5] = Confirmatory qHTS for activators (rescue) of SARS-CoV-2 Cytopathic Effect (CPE) (AID 1508606); further: potency means the concentration at half of the fitted maximal effect; nearly all actives have a fitted effect of over 70% in size
# [6] = Primary qHTS to identify inhibitors of SARS-CoV-2 cell entry (AID 1645846); details: activity change, negative = inhibition: at 57.1 µM (top of the series) unless noted; further: nearly all actives have a fitted effect of over 45% in size; further: potency means the concentration at half of the fitted maximal effect
# Procedure, shortened: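 Entry measured by luciferase signal 48 h after adding SARS-CoV-2-S pseudotyped MLV particles to HEK293-ACE2 cells preincubated 1 h with compounds. Normalisation: bald particles and spike particles.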
# [7] = Cytotoxicity counterscreen for inhibitors of SARS-CoV-2 cell entry (AID 1645845); further: nearly all actives have a fitted effect of over 50% in size; further: potency means the concentration at half of the fitted maximal effect
# Procedure, shortened: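 Counterscreen run in the same HEK293-ACE2 line as the pseudotyped-particle entry assay, without particles. Viability after 48 h at 37 C was read as ATP luminescence, scaled between cell-containing and cell-free wells.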
# [8] = qHTS for inhibitors of Rabies Virus screened against the NCATS CANVASS Library (AID 1347402)
# [9] = molecular target: Alpha-galactosidase (Coffea arabica) (UniProt Q42656); experiment: Counterscreen for Glucocerebrosidase Inhibitors: qHTS Assay for Coffee Bean alpha-Galactosidase at pH 4.5 (AID 957; active means well fitted curve in the direction sought with a large enough effect; an effect the other way counts as inactive or inconclusive)
# Chain of Alpha-galactosidase (Coffea arabica) (Q42656 whole entry, looked up): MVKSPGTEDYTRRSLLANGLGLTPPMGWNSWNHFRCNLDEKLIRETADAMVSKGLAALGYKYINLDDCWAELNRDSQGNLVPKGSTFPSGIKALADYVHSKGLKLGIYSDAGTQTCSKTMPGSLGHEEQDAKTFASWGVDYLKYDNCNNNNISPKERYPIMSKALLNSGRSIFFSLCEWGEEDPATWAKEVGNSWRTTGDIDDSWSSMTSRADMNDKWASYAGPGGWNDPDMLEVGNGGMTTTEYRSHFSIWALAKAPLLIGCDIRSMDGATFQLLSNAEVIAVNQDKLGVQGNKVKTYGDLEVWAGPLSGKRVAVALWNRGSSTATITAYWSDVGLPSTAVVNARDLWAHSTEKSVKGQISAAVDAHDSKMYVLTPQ
# Procedure, shortened: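 Fluorogenic read-out: 4-methylumbelliferone at Ex 365/Em 440 nm after NaOH/glycine stop (pH 10). Enzyme 2 nM, 4-MU-alpha-galactoside 80 uM, citrate buffer pH 4.5, 20 min RT; normalized to no-enzyme and enzyme controls.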
# [10] = molecular target: Alpha-galactosidase (Coffea arabica) (UniProt Q42656); experiment: Counterscreen for Glucocerebrosidase Inhibitors: qHTS Assay for Coffee Bean alpha-Galactosidase at pH 5.9 (AID 998; active means well fitted curve in the direction sought with a large enough effect; an effect the other way counts as inactive or inconclusive)
# Procedure, shortened: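 Enzyme 2 nM + cpd (0.7 nM–77 uM titration) + 4-MU-alpha-Gal 80 uM, pH 5.9 citrate/Tween-20, RT 20 min, NaOH/glycine stop pH 10, fluor 365/440. Normalized to no-enzyme and full-activity controls; Hill-fit AC50.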
# [11] = Validation screen for inhibitors of Lassa infection (AID 463096)
# [12] = Inducers of the Endoplasmic Reticulum Stress Response (ERSR) in human glioma: Validation (AID 504836; active means well fitted curve in the direction sought with a large enough effect; an effect the other way counts as inactive or inconclusive)
# Procedure, shortened: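 Stably transfected U87-MG glioma cells carrying a GRP78-based luciferase sensor; 16 h compound incubation. Luminescence end-point read 10 min after Bright-Glo addition at room temperature.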
# [13] = molecular target: Peroxisome proliferator-activated receptor delta (Homo sapiens) (UniProt Q03181); experiment: qHTS assay for small molecule agonists of peroxisome proliferator-activated receptor delta signaling (AID 588534)
# Chain of Peroxisome proliferator-activated receptor delta (Homo sapiens) (Q03181 whole entry, looked up): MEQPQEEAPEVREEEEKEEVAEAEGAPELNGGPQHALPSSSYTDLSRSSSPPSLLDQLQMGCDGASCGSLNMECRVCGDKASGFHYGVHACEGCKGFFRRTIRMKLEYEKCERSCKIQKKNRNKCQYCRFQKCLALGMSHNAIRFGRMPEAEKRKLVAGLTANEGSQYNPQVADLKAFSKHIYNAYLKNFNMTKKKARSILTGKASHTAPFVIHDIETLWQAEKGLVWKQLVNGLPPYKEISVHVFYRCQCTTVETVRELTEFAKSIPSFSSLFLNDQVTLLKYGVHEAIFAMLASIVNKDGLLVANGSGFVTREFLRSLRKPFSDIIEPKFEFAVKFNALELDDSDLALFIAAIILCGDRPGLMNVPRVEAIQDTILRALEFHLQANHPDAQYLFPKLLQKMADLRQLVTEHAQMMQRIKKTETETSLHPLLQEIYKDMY
# Procedure, shortened: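 Titration series tested in agonist mode on beta-lactamase reporter cells; 18 hrs at 37 C after a 5 hr pre-incubation. Readout: CCF4 fluorescence, 2 hrs RT. Hill equation gives EC50 and maximal response.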
# [14] = Primary qHTS for inhibitors of SARS-S pseudo-typed particle cell entry (AID 1479145); further: nearly all actives have a fitted effect of over 45% in size; further: potency means the concentration at half of the fitted maximal effect
# [15] = Primary qHTS for Huh7 cytotoxicity: counterscreen for inhibitors of MERS-S pseudotyped particle cell entry (AID 1479147); details: outcome: dose series up to 57.1 µM unless noted
# [16] = Primary qHTS for Vero E6 cytotoxicity: counterscreen for inhibitors of SARS-S pseudo-typed particle cell entry (AID 1479150); details: outcome: dose series up to 57.1 µM unless noted
# [17] = qHTS Assay for Lipid Storage Modulators (AID 1519); details: Drosophila S3 cells, BODIPY lipid droplet/cell ratio, laser cytometry, cells loaded with oleic acid
# Procedure, shortened: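 Cells seeded at 5,000 per well were treated with compounds over a concentration series and loaded with oleic acid (400 uM, as added). Lipid droplet fluorescence (488 nm excitation, 500-530 nm channel) was read by laser-scanning cytometry and normalized to 20 uM Triacsin C.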
# [18] = molecular target: Bile acid receptor (Homo sapiens) (UniProt Q96RI1); experiment: qHTS assay for small molecule agonists of farnesoid X receptor signaling (AID 588527); details: HEK293T FXR-UAS-bla, beta-lactamase ratio, 16 h; activation: stronger effect = higher value
# Chain of Bile acid receptor (Homo sapiens) (Q96RI1 whole entry, looked up): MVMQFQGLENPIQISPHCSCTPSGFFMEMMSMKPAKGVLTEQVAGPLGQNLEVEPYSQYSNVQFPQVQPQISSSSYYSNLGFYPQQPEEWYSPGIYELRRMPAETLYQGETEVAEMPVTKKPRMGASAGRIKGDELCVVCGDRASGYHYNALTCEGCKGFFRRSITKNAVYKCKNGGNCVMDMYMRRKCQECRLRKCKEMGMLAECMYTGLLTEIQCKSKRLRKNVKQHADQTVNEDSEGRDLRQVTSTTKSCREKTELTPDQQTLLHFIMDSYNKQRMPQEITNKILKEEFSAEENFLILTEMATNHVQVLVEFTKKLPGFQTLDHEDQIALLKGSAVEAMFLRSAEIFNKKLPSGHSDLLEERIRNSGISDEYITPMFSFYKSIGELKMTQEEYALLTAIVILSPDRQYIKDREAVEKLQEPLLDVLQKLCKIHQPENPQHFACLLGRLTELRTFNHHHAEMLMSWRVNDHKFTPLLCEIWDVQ
# Procedure, shortened: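 Quantitative HTS used FXR-UAS-bla HEK293T cells with 16 h compound incubation at 37 C. EC50 values came from concentration-response curves normalized to chenodeoxycholic acid.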
# [19] = qHTS profiling of the MIPE4 collection as inhibitors of Plasmodium falciparum (3D7) proliferation (AID 743344; call rule not given here); details: P. falciparum 3D7 in erythrocytes, SYBR Green DNA fluorescence, 72 h; at 28.5 µM (top of the series) unless noted
# Procedure, shortened: (§1)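 Parasite DNA was quantified by SYBR Green I fluorescence (ex 485, em 535 nm) after overnight lysis in saponin/Triton buffer at room temperature. Cultures at 0.3% parasitemia and 2.5% hematocrit were first exposed to compound for 72 h at 37 C; signals were normalised to artemisinin (0.29 uM) and vehicle wells.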
# [20] = qHTS profiling of the MIPE4 collection as inhibitors of Plasmodium falciparum (DD2) proliferation (AID 743345; call rule not given here); details: P. falciparum Dd2 in erythrocytes, SYBR Green DNA, 72 h; at 28.5 µM (top of the series) unless noted
# Procedure, shortened: as §1
# [21] = qHTS profiling of the MIPE4 collection as inhibitors of Plasmodium falciparum (HB3) proliferation (AID 743347; call rule not given here); details: P. falciparum HB3 in erythrocytes, SYBR Green DNA, 72 h; at 28.5 µM (top of the series) unless noted
# Procedure, shortened: as §1
structure (smiles),measurement,setting,value
CC/C=C\[C@H](O)[C@H](O)C1=C(C)C(=O)[C@]2(O1)C(=O)N[C@@](OC)(C(=O)c1ccccc1)C2O (stereo partly drawn),Potency,[1],inactive
same,Potency,[2],inactive
same,Potency,[3],inactive
Cc1nccc2c1[nH]c1ccc(Br)cc12,Potency,[1],inactive
same,Potency,[2],inactive
same,Potency,[3],inactive
Cc1cccc(Nc2nc(-c3ccncc3)cs2)c1,Potency,[1],inactive
same,Potency,[2],inactive
same,Potency,[3],inactive
same,Potency,[4],10 µM (active)
same,Potency,[5],794 nM (active)
same,Potency,[6],10 µM (active)
CN1CCN(c2cccc(Nc3nc4c(-c5ccc(S(C)(=O)=O)cc5)cccn4n3)c2)CC1,Potency,[1],inactive
same,Potency,[2],inactive
same,Potency,[3],inactive
same,Potency,[7],inactive
CCN(CCO)CCCOc1ccc2c(Nc3cc(CC(=O)Nc4cccc(F)c4)[nH]n3)ncnc2c1,Potency,[1],inactive
same,Potency,[2],inactive
same,Potency,[3],inactive
same,Potency,[7],inactive
same,"activity change, negative = inhibition",[6],-58.3%
CC=CC(C)=CC(C)C(=O)CC(O)CC1CC(=O)NC(=O)C1 (stereo not drawn),Potency,[1],inactive
same,Potency,[2],inactive
same,Potency,[3],inactive
COc1cc(C(C)C)c2c(c1)S(=O)(=O)N(COc1cc(=O)n3cccc(OCCN4CCCCC4)c3n1)C2=O,Potency,[1],inactive
same,Potency,[2],inactive
same,Potency,[3],inactive
same,Potency,[7],inactive
same,"activity change, negative = inhibition",[6],-36.9%
Nc1nc(F)nc2c1ncn2[C@@H]1O[C@H](COP(=O)(O)O)[C@@H](O)[C@H]1O,Potency,[1],inactive
same,Potency,[2],inactive
same,Potency,[3],inactive
Nc1ncn([C@@H]2O[C@H](CO)[C@@H](O)[C@@H]2O)c(=O)n1,Potency,[1],inactive
same,Potency,[2],inactive
same,Potency,[3],inactive
C[C@]12CC[C@H]3C(=CCc4cc(O)ccc43)[C@@H]1CCC2=O,Potency,[1],inactive
same,Potency,[2],inactive
same,Potency,[3],inactive
CC(C)n1cnc2c(NCCc3ccc(O)cc3)nc(-c3csc4ccccc34)nc21,Potency,[1],inactive
same,Potency,[2],inactive
same,Potency,[3],inactive
same,Potency,[7],inactive
same,"activity change, negative = inhibition",[6],-45.8%
CCn1c(C(=O)N(C2CC2)C2CC2)cc2c3c(ncn3C)c(Nc3cc(C)n(C)n3)nc21,Potency,[1],inactive
same,Potency,[2],inactive
same,Potency,[3],inactive
same,Potency,[7],inactive
same,"activity change, negative = inhibition",[6],-14.3%
Clc1cc(Cl)cc(CNc2ncncc2-c2ccc3c(c2)OCO3)c1,Potency,[1],inactive
same,Potency,[2],inactive
same,Potency,[3],inactive
COc1cc2c(cc1OC)-c1cc3cc(OC)c(OC)cc3c(=O)n1CC2,Potency,[1],inactive
same,Potency,[2],inactive
same,Potency,[3],inactive
C[C@H](NC(=O)C(C#N)=Cc1cccc(Br)n1)c1ccccc1,Potency,[1],inactive
same,Potency,[2],inactive
same,Potency,[3],inactive
COc1cc(C(=O)O[C@H]2C/C(C)=C/CC[C@@]3(C)O[C@@H]3[C@H](O)[C@@H]2C(C)C)cc(OC)c1OC,Potency,[1],inactive
same,Potency,[2],inactive
same,Potency,[3],inactive
COc1c(O)cc(O)c2c(=O)cc(-c3ccccc3)oc12,Potency,[1],inactive
same,Potency,[2],inactive
same,Potency,[3],inactive
same,outcome,[8],inactive
C[C@]12CC[C@@H]3c4ccc(O)cc4CC[C@H]3[C@@H]1CC[C@@H]2O,outcome,[9],inactive
same,outcome,[10],inactive
same,Potency,[11],inactive
same,outcome,[12],inactive
same,Potency,[13],inactive
same,Potency,[1],inactive
same,Potency,[2],inactive
same,Potency,[3],inactive
same,Potency,[14],inactive
same,outcome,[15],inactive
same,outcome,[16],inactive
CN(C)CC[C@H](CSc1ccccc1)Nc1ccc(S(=O)(=O)NC(=O)c2ccc(N3CCN(Cc4ccccc4-c4ccc(Cl)cc4)CC3)cc2)cc1[N+](=O)[O-],Potency,[1],inactive
same,Potency,[2],inactive
same,Potency,[3],inactive
same,Potency,[7],inactive
same,"activity change, negative = inhibition",[6],1.37%
O=c1[nH]nc(OCCCc2ccc(Cl)cc2)c(NCc2cccnc2)c1Br,Potency,[1],inactive
same,Potency,[2],inactive
same,Potency,[3],inactive
same,Potency,[7],inactive
same,"activity change, negative = inhibition",[6],-25.1%
O=C1NC(=O)C(=Cc2ccc(-c3ccc(F)cc3)o2)S1,Potency,[1],inactive
same,Potency,[2],inactive
same,Potency,[3],inactive
NS(=O)(=O)c1ccc(Nc2nc(OCC3CCCCC3)c3[nH]cnc3n2)cc1,Potency,[1],inactive
same,Potency,[2],inactive
same,Potency,[3],inactive
same,Potency,[7],inactive
C=CC(=O)Nc1cccc(Sc2nc(Nc3ccc(N4CCN(C)CC4)cc3)ncc2Cl)c1,Potency,[1],inactive
same,Potency,[2],inactive
same,Potency,[3],inactive
same,Potency,[7],8.91 µM (active)
same,Potency,[6],3.98 µM (active)
COC1=C2C[C@@H](C)C[C@H](OC)[C@@H](O)[C@@H](C)C=C(C)[C@H](OC(N)=O)[C@@H](OC)C=CC=C(C)C(=O)NC(=CC1=O)C2=O,Potency,[1],9.68 µM (active)
same,Potency,[2],13.7 µM (active)
same,Potency,[3],15.3 µM (active)
C=C1C[C@H](OC(=O)C(C)(O)CCl)C2C(=C)C(=O)O[C@@H]2C2C1C[C@H](O)[C@]2(O)CCl (stereo partly drawn),Potency,[1],inactive
same,Potency,[2],inactive
same,Potency,[3],inactive
O=C1OC(=O)C2C3CCC(O3)C12 (stereo not drawn),"activity change, negative = inhibition",[17]; at 57.5 µM (top of the series),0.66% (inactive) and -7.44% (inactive)
same,max response,[17]; measured here: cell count channel max response,-1.46% and -29.7%
same,max response,[17]; measured here: lipid channel max response,1.23% and -36.1%
O=C(Nc1ccccc1)c1cc([N+](=O)[O-])ccc1Cl,activation,[18],-1.48% (inactive)
same,Potency,[13],inactive
O=c1c(-c2ccc(O)cc2)coc2cc(O)ccc12,activation,[18],2% (inactive) and 3.27% (inactive)
same,Potency,[13],inactive
CC(N[C@H]1CCCC[C@H]1NC(=O)c1ccc(Cl)cc1)c1cccc2ccccc12 (stereo partly drawn),"parasite growth, % of DMSO control",[19],31.1%
same,"parasite growth remaining, % of DMSO control (lower = more inhibition)",[20],79.2%
same,"growth, % of control",[21],39.9%
COc1cc2nccc(Oc3ccc(NC(=O)NC4CC4)c(Cl)c3)c2cc1C(N)=O,Potency,[14],3.55 µM (active)
same,outcome,[15],inactive
same,outcome,[16],inactive
Nc1ncnc2c1c(-c1cccc(OCc3ccccc3)c1)cn2C1CC(CN2CCCC2)C1 (stereo not drawn),Potency,[4],12.6 µM (active)
COc1ccc2nc3cc(Cl)ccc3c(Nc3cc(CN4CCCC4)c(O)c(CN4CCCC4)c3)c2n1,Potency,[1],inactive
same,Potency,[3],inactive
N=c1ccn2c(n1)O[C@H]1[C@@H](O)[C@@H](CO)O[C@H]12,Potency,[1],inactive
same,Potency,[3],inactive
same,Potency,[7],inactive
same,Potency,[6],10 µM (active)
